High-throughput results: PubChem BioAssay, National Center for Advancing Translational Sciences (NCATS)
A selection: hits, their analogues and other compounds. The true share with any hit is near 6.8%.
MCF10A rereplic = induces DNA re-replication in MCF 10a normal breast cells. MCF 10A DNA re-replication, Hoechst nuclear intensity, 48 h. Potency, µM (top dose mostly 46.1 µM), most hits filed as activators. actives 2.9% (n = 350,000). AID 624296; note: nearly all actives have a fitted effect of over 50% in size
SW480 rerep = induces DNA re-replication in SW480 colon adenocarcinoma cells; actives 1.8% (n = 340,000); Potency, µM (highest dose often 46.1 µM), actives largely listed as activators; SW480 DNA re-replication, Hoechst DNA content imaging, 48 h; note: nearly all actives have a fitted effect of over 55% in size
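250 cells/well; 23 nL cpd via pin tool; 48 hr, 37 C, 5% CO2; Hoechst 40 min; imager read of total nuclear intensity, ex 405/em 500-530 nm.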
KB-V1 MDR tox = KB-V1 MDR subline cytotoxicity | AID 1347076 | Potency, µM (top dose mostly 46.1 µM), most hits filed as cytotoxic | actives 3.4% (n = 400,000) | KB-V1 MDR cells viability, CellTiter-Glo, 72 h; note: nearly all actives have a fitted effect of over 60% in size
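KB-V1 cells (P-gp-expressing MDR subline of KB-3-1) in phenol-red-free DMEM with 10% FBS were exposed to library compounds over a concentration series for 72 h at 37 degrees C. Viability read by CellTiter-Glo luminescence; concentration-effect curves fitted after normalization.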
PINK1 modulator = changes PINK1 expression. PINK1 immunofluorescence, high-content cytometry, 24 h. Potency, µM (highest dose often 76.6 µM), usual class: activators. actives 0.2% (n = 410,000); active = well fitted activation curve with a large enough effect; inconclusive = small, poorly fitted or top-dose-only effect; cell line not stated here; note: nearly all actives have a fitted effect of over 65% in size
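PINK1 protein level read as immunofluorescence by microplate cytometer in a fixed, stained stable cell line after 24 h exposure to five compound concentrations, with CCCP as control.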
PTAP TSG101 blk = blocks PTAP/TSG101 interaction to inhibit HIV-1 budding; 340,000 tested, under 10 active; Potency, µM (top dose mostly 115 µM), usual class: inhibitors; Fluorescence polarization, FITC-PTAP peptide / Tsg101 binding; active = well fitted inhibition curve with a large enough effect in the main read-out, with a control signal flat, not every such curve was filed as active; inconclusive = small, poorly fitted or top-dose-only effect, or effect the other way, or a change in a side signal; inactive = no such curve, though single readings can be large or run the other way
Target sequence (Q99816 whole entry, looked up): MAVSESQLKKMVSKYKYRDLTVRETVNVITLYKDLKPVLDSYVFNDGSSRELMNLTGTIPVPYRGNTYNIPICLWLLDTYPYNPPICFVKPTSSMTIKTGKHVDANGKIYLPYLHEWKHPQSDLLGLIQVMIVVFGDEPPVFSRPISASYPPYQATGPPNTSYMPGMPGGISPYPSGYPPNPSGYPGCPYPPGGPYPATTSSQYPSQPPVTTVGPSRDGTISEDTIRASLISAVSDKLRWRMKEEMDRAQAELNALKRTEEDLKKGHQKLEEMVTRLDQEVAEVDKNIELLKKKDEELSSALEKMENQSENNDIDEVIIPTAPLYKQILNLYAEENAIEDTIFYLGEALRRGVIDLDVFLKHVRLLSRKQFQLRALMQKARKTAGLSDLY
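Compounds were pin-transferred onto Tsg101 binding domain (10 uM final) in HEPES pH 7.5 buffer, then FITC-PTAP peptide was added at 50 nM final. After 20 min at RT, polarization reported peptide displacement across a qHTS concentration series.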
KB-3-1 cytotox = kills parental KB-3-1 adenocarcinoma cells; actives 1.4% (n = 400,000); AID 1347075; KB-3-1 viability, CellTiter-Glo ATP luminescence, 72 h; Potency, µM (doses to about 46.1 µM), actives largely listed as cytotoxic; note: nearly all actives have a fitted effect of over 60% in size
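Viability of parental KB-3-1 cells, measured by CellTiter-Glo luminescence, followed a 72 h incubation at 37 °C with pinned compounds in phenol-red-free DMEM containing 10% FBS.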
Large screens that a line does not name were inactive. Unless noted, calls come from the whole dose curve; as a rule, active = well fitted curve in the direction sought with a large enough effect; inconclusive = small, poorly fitted or top-dose-only effect, or another doubt; inactive = no such curve, though single readings can be large; an effect the other way counts as inactive or inconclusive.

CCCCn1c(O)c(C(C)=NCc2cc(OC)cc(OC)c2)c(=O)[nH]c1=O	KB-V1 MDR tox inconclusive
CCOC(=O)[C@]12Cc3cc(C)ccc3[C@H]1N(CCC(=O)OC)C(=O)c1cc(OC)ccc12	KB-V1 MDR tox 21µM, KB-3-1 cytotox 18µM (no result: MCF10A rereplic, SW480 rerep, PTAP TSG101 blk)
COc1ccc(NC(=O)c2c(C)nn(Cc3ccccc3Cl)c2Cl)cc1Cl	MCF10A rereplic 16µM
O=C(c1ccc(C(F)(F)F)cc1)C1CCCN(Cc2ccncc2)C1 (stereo not drawn)	MCF10A rereplic inconclusive, KB-V1 MDR tox 7.3µM, KB-3-1 cytotox inconclusive
C=CC[C@]1(O)CCC2C3CCC4=CCCCC4C3CCC21C (stereo partly drawn)	MCF10A rereplic 19µM (no result: KB-V1 MDR tox, PINK1 modulator, PTAP TSG101 blk, KB-3-1 cytotox)
O=S1OCC2C(CO1)C1(Cl)C(Cl)=C(Cl)C2(Cl)C1(Cl)Cl (stereo not drawn)	none (no result: MCF10A rereplic, SW480 rerep, KB-V1 MDR tox, PTAP TSG101 blk, KB-3-1 cytotox)
CC[C@@H](O)C[C@H]1CCC[C@@]2(C[C@@H]3OC(=O)/C=C/[C@@](C)(O)[C@@H](O)[C@H](C)[C@@H](O)[C@H](OC4CCC(N(C)C)C(C)O4)[C@@H](O)[C@](C)(O)CCCCC/C=C/[C@@H]4CC(C)(C)O[C@@]4(O)C[C@H](O2)[C@H]3C)O1 (stereo partly drawn)	MCF10A rereplic inconclusive, SW480 rerep inconclusive, KB-V1 MDR tox 0.073µM, KB-3-1 cytotox 0.16µM
COCC(C)OC(=O)c1c(N)n(Cc2ccco2)c2nc3ccccc3nc12 (stereo not drawn)	none
CCCCCn1c(=O)c(C(=O)NCCc2ccccc2)c(O)c2ccccc21	MCF10A rereplic 23µM, KB-V1 MDR tox inconclusive, KB-3-1 cytotox inconclusive
CCCCCn1c(=O)c(C(=O)Nc2ccccc2Cl)c(O)c2ccccc21	none
Cc1ccc(CN2CCCC(C(=O)c3cccc(C(F)(F)F)c3)C2)o1 (stereo not drawn)	KB-V1 MDR tox inconclusive
O=[N+]([O-])c1ccc(-c2ccc(C=Nc3cccc4ccccc34)o2)cc1	MCF10A rereplic 8.2µM, SW480 rerep 12µM
CCN(CC)C(=O)c1ccc(NC(=O)c2cccc(F)c2)cc1	KB-V1 MDR tox 21µM
NP(=O)(Oc1ccccc1Cl)Oc1ccccc1Cl	MCF10A rereplic 0.65µM, KB-V1 MDR tox inconclusive
CCCCn1c(O)c(C(CC)=Nc2ccc(OCC)cc2)c(=O)[nH]c1=O	KB-V1 MDR tox 21µM, KB-3-1 cytotox inconclusive
CC(=O)Nc1ccc(S(=O)(=O)N2CCSC2c2ccc(C)cc2)cc1 (stereo not drawn)	MCF10A rereplic inconclusive, KB-V1 MDR tox inconclusive
O=c1[nH]c(O)c(/C=C2\C=Nc3ccc(OCc4ccccc4)cc32)c(=O)[nH]1	MCF10A rereplic inconclusive, SW480 rerep 21µM, PINK1 modulator 32µM, PTAP TSG101 blk inconclusive
COc1ccc(CC(=O)NC(=S)NNC(=O)COc2c(C)cccc2C)cc1	MCF10A rereplic inconclusive, KB-3-1 cytotox inconclusive
CCCC(CCC)C(=O)OC1C[C@H]2CC[C@@H](C1)[N+]2(C)C (stereo partly drawn)	MCF10A rereplic inconclusive
O=C(Oc1ccc([N+](=O)[O-])cc1)N1CCN(/[N+]([O-])=N/Oc2ccc([N+](=O)[O-])cc2[N+](=O)[O-])CC1	none (no result: MCF10A rereplic, SW480 rerep, KB-V1 MDR tox, PTAP TSG101 blk, KB-3-1 cytotox)
O=C(Nc1ccccc1)N1CC2(CCN(C(=O)Oc3ccccc3)CC2)C1	none (no result: MCF10A rereplic, SW480 rerep, KB-V1 MDR tox, PTAP TSG101 blk, KB-3-1 cytotox)
Cc1ccc(-n2nc(C)c3c2NC(=O)CSC3c2ccc(O)cc2)cc1Cl (stereo not drawn)	KB-3-1 cytotox 23µM (no result: MCF10A rereplic, SW480 rerep, PTAP TSG101 blk)
COc1cc2c(cc1OC)-c1c3c(cc4c1[C@@H](C2)N(C)CC4)OCO3	MCF10A rereplic inconclusive, SW480 rerep inconclusive, KB-V1 MDR tox inconclusive
